Usually AC50 stands for the concentration giving half of the maximal activity seen.

Consider 36 compounds from PMC6792352, “Limited Chemical Structural Diversity Found to Modulate Thyroid Hormone Receptor in the Tox21 Chemical Library” (Environmental Health Perspectives, 2019).

Where a name gives a salt, the structure may show the parent alone.

The assay deals with thyroid hormone receptor (endogenous TRα and TRβ). Further details: species or system GH3-TRE-Luc (rat pituitary); GH3-TRE-Luc luciferase reporter, antagonist mode against 1 nM T3, loss of signal, qHTS. The conditions noted are these: read-out: Average AC50 (uM) GH3-TRE-Antag, antagonist mode, 1 nM T3, no GH3 cytotoxicity hit.
With `CCCCCCOc1ccc(N)cc1` [4-Hexyloxyaniline], the half-maximal activity concentration (AC50) turned out to be 59.8 µM.

Regarding `O=C(c1ccc(O)cc1)c1ccc(O)cc1O` [2,4,4'-Trihydroxybenzophenone], the AC50 is > 90 µM.

`CC(=O)c1c(C)cc(C(C)(C)C)cc1C` [4'-tert-Butyl-2',6'-dimethylacetophenone]: the concentration at half-maximal activity (AC50) amounted to 48.7 µM.

Take `CCN(CCCCOC(=O)c1ccc(OC)c(OC)c1)C(C)Cc1ccc(OC)cc1` (stereo not drawn) [Mebeverine hydrochloride]: the concentration at half-maximal activity (AC50) was determined as 13.7 µM.

Take `Nc1nc(N)c2nc(CNc3ccc(C(=O)N[C@@H](CCC(=O)O)C(=O)O)cc3)cnc2n1` [4-Aminofolic acid]: the half-maximal activity concentration (AC50) worked out at 25.2 µM.

As to `O=S1(=O)c2cccc3cccc(c23)N1CCCN1CCN(c2ccc(F)cc2)CC1` [Fananserin], the concentration at half-maximal activity (AC50) was > 50 µM.

`CCCCCCCCCCCCSC#N` [Lauryl thiocyanate]: the AC50 stood at 42.6 µM.

Turning to `CCOC(=O)n1ccn(C)c1=S` [Carbimazole], the concentration at half-maximal activity (AC50) was > 20 µM.

On to `O=C(/C=C/C=C/c1ccc2c(c1)OCO2)N1CCCCC1` [Piperine], for which the AC50 came to 73.5 µM.

As for `CC1(C)[C@H](C(=O)O[C@H](C#N)c2cccc(Oc3ccccc3)c2)[C@@H]1C=C(Cl)Cl` [alpha-Cypermethrin], the AC50 is > 90 µM.

`CC(=O)OC(c1ccccc1)C(Cl)(Cl)Cl` (stereo not drawn) [2,2,2-Trichloro-1-phenylethyl acetate]: the concentration at half-maximal activity (AC50) turned out to be 55.4 µM.

As for `C=CC[C@]1(O)CC[C@H]2[C@@H]3CCC4=CC(=O)CCC4=C3C=C[C@@]21C` [Altrenogest], the AC50 was found to be 11.8 µM.

`CO/C=C(/C(=O)OC)c1ccccc1COc1cccc(C(F)(F)F)n1` [Picoxystrobin]: the AC50 is 0.276 µM.

Turning to `c1cc2c(c(NC3=NCCN3)c1)CCCC2` [Tramazoline tosylate], the concentration at half-maximal activity (AC50) stood at 37.5 µM.

For the compound `COc1ccc(C(=O)c2ccccc2O)c(O)c1` [2,2'-Dihydroxy-4-methoxybenzophenone], the AC50 was > 20 µM.

In the case of `CCCN(CCC)S(=O)(=O)c1ccc(C(=O)O)cc1` [Probenecid], the AC50 was determined as 4.15 µM.

Take `CN1C(=O)[C@@H](NC(=O)c2cc3ccccc3[nH]2)N=C(c2ccccc2)c2ccccc21` [Devazepide]: the AC50 was 6.13 µM.

For `CCCC(=O)c1cc(O)c(O)cc1O` [2',4',5'-Trihydroxybutyrophenone], the half-maximal activity concentration (AC50) is 52.7 µM.

In the case of `O=c1oc2c(O)c(O)cc3c(=O)oc4c(O)c(O)cc1c4c23` [Ellagic acid], the AC50 was 12.9 µM.

On to `CC[C@H]1OC(=O)[C@H](C)C(=O)[C@H](C)[C@@H](O[C@@H]2O[C@H](C)C[C@H](N(C)C)[C@H]2O)[C@](C)(OC)C[C@@H](C)C(=O)[C@H](C)[C@H]2N(CCCCn3cnc(-c4cccnc4)c3)C(=O)O[C@]12C` [Telithromycin], for which the half-maximal activity concentration (AC50) was 22.2 µM.

With `Cc1c(F)c(F)c(COC(=O)[C@H]2[C@@H](/C=C(\Cl)C(F)(F)F)C2(C)C)c(F)c1F` (racemic) [Tefluthrin], the AC50 was determined as 59.6 µM.

`c1ccc(Nc2ccccc2)cc1` [Diphenylamine]: the half-maximal activity concentration (AC50) came out at 83.1 µM.

On to `CCCCCCCCCC/C=C/C1CC(=O)OC1=O` (stereo not drawn) [3-(Dodecenyl)dihydro-2,5-furandione], for which the AC50 is > 90 µM.

Turning to `CSc1ccc(/C=C2/C(C)=C(CC(=O)O)c3cc(F)ccc32)cc1` [Sulindac sulfide], the concentration at half-maximal activity (AC50) is 24 µM.

Consider `CCC[C@@]1(CCc2ccccc2)CC(O)=C([C@H](CC)c2cccc(NS(=O)(=O)c3ccc(C(F)(F)F)cn3)c2)C(=O)O1` [Tipranavir], for which the AC50 stood at 36.8 µM.

Regarding `CC(C)NC(=O)N1CC(=O)N(c2cc(Cl)cc(Cl)c2)C1=O` [Iprodione], the AC50 turned out to be 59.3 µM.

Take `CCCCCCCC/C=C/CCCCCCCC(=O)OCCO` [Polyoxyethylene monoleate]: the AC50 was determined as 81.3 µM.

On to `C[C@@H]1C[C@H]2[C@@H]3C[C@H](F)C4=CC(=O)C(Cl)=C[C@]4(C)[C@@]3(F)[C@@H](O)C[C@]2(C)[C@@]1(O)C(=O)CO` [Halometasone hydrate], for which the concentration at half-maximal activity (AC50) was found to be 33.2 µM.

Regarding `CCCC(=O)N1CCCN(c2nc(N)c3cc(OC)c(OC)cc3n2)CC1` [Bunazosin hydrochloride], the AC50 is 47.9 µM.

On to `O=c1oc2ccccc2c(O)c1Cc1c(O)c2ccccc2oc1=O` [Dicumarol], for which the concentration at half-maximal activity (AC50) is 12.7 µM.

On to `CCCCCCCCCCCCNC(=N)N` [Dodine], for which the AC50 stood at 2.89 µM.

Consider `COC(=O)[C@H](c1ccccc1Cl)N1CCc2sccc2C1` [Clopidogrel hydrogen sulfate], for which the half-maximal activity concentration (AC50) turned out to be 45.8 µM.

As to `O=C(O)c1cccc(C[C@@H]2COc3ccc(OCc4nc5cc(F)ccc5s4)cc3[C@@H]2O)c1` [CP-085958], the AC50 was 53.1 µM.

Consider `CC(C)=CCC[C@](C)(O)[C@@H]1CC=C(C)CC1` [Levomenol], for which the AC50 was determined as 38 µM.

`C/C=C(C)/C=C/C=C(C)C` [2,6-Dimethyl-2,4,6-octatriene]: the AC50 is > 90 µM.

Turning to `COc1ccc(O)cc1` [4-Methoxyphenol], the AC50 is > 50 µM.
